Screening data (PubChem BioAssay)
CBFb-RUNX1 inh: inhibitors of human CBF-beta and RUNX1 interaction; AlphaScreen CBFb-His/RUNX1-biotin binding, biochemical; Potency, µM (doses to about 59.8 µM), inactives show at the top dose activity, negative = inhibition, hits mostly inhibitors; 230,000 tested, under 10 active; further: % of control where 0% means no effect
Target sequence (Q01196 whole entry, looked up): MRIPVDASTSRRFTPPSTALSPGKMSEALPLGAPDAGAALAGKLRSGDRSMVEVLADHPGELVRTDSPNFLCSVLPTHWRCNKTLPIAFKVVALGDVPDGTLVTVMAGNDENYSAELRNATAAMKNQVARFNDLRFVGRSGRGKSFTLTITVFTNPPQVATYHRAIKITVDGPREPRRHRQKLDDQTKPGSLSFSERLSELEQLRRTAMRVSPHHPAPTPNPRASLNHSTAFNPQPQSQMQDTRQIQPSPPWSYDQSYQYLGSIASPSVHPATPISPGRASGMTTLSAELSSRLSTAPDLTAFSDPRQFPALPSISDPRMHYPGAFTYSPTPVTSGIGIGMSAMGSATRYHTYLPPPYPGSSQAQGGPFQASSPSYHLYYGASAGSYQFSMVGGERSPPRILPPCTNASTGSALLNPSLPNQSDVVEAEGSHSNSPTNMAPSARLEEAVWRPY
Target sequence (Q13951 whole entry, looked up): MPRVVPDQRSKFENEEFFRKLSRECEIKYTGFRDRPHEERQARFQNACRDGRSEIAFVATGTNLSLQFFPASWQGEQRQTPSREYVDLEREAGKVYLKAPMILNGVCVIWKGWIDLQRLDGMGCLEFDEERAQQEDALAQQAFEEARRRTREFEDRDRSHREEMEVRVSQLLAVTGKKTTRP
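CBF-beta (His) and RUNX1 (biotin), 30 nM each; 20 min preassociation; + compound, 15 min; + beads 50 ng each (Ni, streptavidin), 90 min; RT; AlphaScreen read.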
D3 antag: D3 dopamine receptor (human) antagonism. P35462. hit rate 2.5% among 360,000. max response, negative = inhibition, %. D3R cells, DiscoveRx beta-arrestin luminescence, antagonist mode; hits give low values; in the data active means max response below about -50%; inconclusive means no clear call, values can overlap the other calls; further: on the % scale 0 is the no-effect control and ±100 the full control effect
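Cells plated overnight at 1500 cells/well, then exposed to library compounds with dopamine controls for 90 minutes at 37 degrees C. DiscoveRx reagent added for 30–60 minutes at room temperature; luminescence read, quantitative HTS format.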
MBNL1 CUG block: MBNL1-poly(CUG) RNA binding inhibition; AID 2675; Potency, µM (series often up to 57.5 µM), without a hit: at the highest dose activity change, negative = inhibition, hits mostly inhibitors; Q9NR56; hit rate 0.036% among 280,000; TR-FRET MBNL1-His/biotin-(CUG)12 binding, 665/545 ratio; active means well fitted inhibition curve with a large enough effect in the signal ratio, with a control signal flat, not every such curve was filed as active; inconclusive means small, poorly fitted or top-dose-only effect, or effect the other way, or a change in a side signal; inactive means no such curve, though single readings can be large or run the other way; the % refers to the signal ratio; further: potency means the concentration at half of the fitted maximal effect; on the % scale 0 is the no-effect control and ±100 the full control effect
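TR-FRET readout: Ex 340 nm, 665/545 nm emission ratio, normalized to buffer-only (basal) and MBNL1-(CUG)12 controls. Complex of MBNL1-His with Biotin-(CUG)12, compounds 92 nM–58 uM, incubated 60 min at room temperature.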
D3 ag: activates the human D3 dopamine receptor; AID 652048; D3R DiscoveRx beta-arrestin cells, luminescence, 90 min; hit rate 0.58% among 410,000; P35462; max activation, %; in the data active means max activation above about 30%; further: 0% is about no effect
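Agonist-mode cell screen: cells plated at 1500/well and incubated overnight at 37 °C, then exposed to library compounds for 90 min at 37 °C. Detection reagent was added for 30–60 min at room temperature, and luminescence was read.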
PTHR1 ag: activates the human parathyroid hormone receptor PTHR1; Q03431; AID 743266; HEK293 GP2 PTHR1 cells, GloSensor cAMP luminescence, 1 h; Potency, µM (doses to about 115 µM), for the others: at the highest dose activation, actives largely listed as activators; hit rate 0.075% among 410,000; further: potency means the concentration at half of the fitted maximal effect; nearly all actives have a fitted effect of over 55% in size
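HEK-293-derived GP2 cells expressing PTHR1 and a GloSensor cAMP reporter, 3,000/well, plated overnight, given luciferin plus IBMX (each 0.5 mM as added) for 1 h at 37 °C, then compound for 1 h at 37 °C. Luminescence was read after 15 min at room temperature.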
Integrin act MD: activators of alpha7 integrin expression for muscular dystrophy; alpha7betagal myoblasts, beta-gal FDG fluorescence, 48 h; Potency, µM (doses to about 38.3 µM), without a hit: top-dose activation, usual class: activators; hit rate 0.064% among 350,000; AID 624291;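 further: potency means the concentration at half of the fitted maximal effect; 100% = response of the positive control SU9516; nearly all actives have a fitted effect of over 60% in size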
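Alpha7betagal+/- myoblasts (passage 13) were plated 16-24 hr, then exposed to compounds (1:260 dilution of DMSO stock) for 48 hours at 37C. After MPER lysis, β-galactosidase reporter activity was read as FDG fluorescence (ex 480/em 540) after 30 minutes.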
* = called active by the depositor; i = inactive; ? = inconclusive; . = not tested or not shown; [ ] = dose if it differs, or a comment. Compounds with a hit are over-represented: about 2.8% of the library has one in this group of screens. Unless noted, the call rests on the fitted dose curve; in most records, active means well fitted curve in the direction sought with a large enough effect; inconclusive means small, poorly fitted or top-dose-only effect, or another doubt; inactive means no such curve, though single readings can be large; an effect the other way counts as inactive or inconclusive.

SMILES	CBFb-RUNX1 inh	D3 antag	MBNL1 CUG block	D3 ag	PTHR1 ag	Integrin act MD
COc1ccc(C(=O)NCc2ccc3c(c2)CCN3C(=O)c2ccncc2)cc1	.	.	.	-4.9	i	.
COc1ccc(C=C2C(=O)c3ccccc3C2=O)cc1O	-20.9%	14.2	?	1.9	-20.5%	1.6%
COCCCn1c(N)c(-c2nc3ccccc3n2C)c2nc3ccccc3nc21	?	-87.9*	?	13.7	-5.1%[57.5 µM]	0.0%
COc1ccc(N=c2ssnc2Cl)cc1	-19.6%	-55.2*	13.2%	-6.0	i	-15.4%
O=C(CNCC1CCCO1)Nc1ccccc1N1CCCCCC1 (stereo not drawn)	-1.3%	-62.2*	4.5%	0.2	-41.8%[57.5 µM]	-38.0%
COCc1c(C(=O)N/N=C(/C)c2ccc(OCc3ccccc3)cc2)nnn1-c1nonc1N	.	0.0	-3.6%	-7.4	5.2%	10µM*
O=C(C1CCC(C(=O)N2CCc3ccccc32)CC1)N1CCc2ccccc21 (stereo not drawn)	11.1%	-59.0*	-2.1%	-10.1	i	-0.8%
COc1ccc2c3c([nH]c2c1)[C@H]1C[C@H]2[C@H](C[C@@H](O)[C@H](OC)[C@H]2C(=O)O)CN1CC3	.	-1.6	.	2.2	-2.4%	.
O=C(CSc1ccccn1)Nc1nonc1[N+](=O)[O-]	.	-70.3*	-13.4%	-3.5	-38.4%	-84.6%
CCn1c(CO)nc2c1c(=O)[nH]c(=O)n2Cc1ccccc1	.	-80.3*	-7.9%	-32.8	i	-38.4%
O=S1(=O)CC(N2CCN(CCO)CC2)CN1Cc1cn(Cc2cccc(C(F)(F)F)c2)nn1 (stereo not drawn)	.	-15.6	.	-7.6	i	.
Cc1ccc2cc3c(nc2c1)N(Cc1ccco1)CC3	-2.7%	-56.2*	-4.2%	0.5	-21.7%	-6.0%
O=C(Nc1cccc(C(=O)OCc2cc(=O)n3ccsc3n2)c1)c1ccc(F)cc1	.	.	.	3.3	-24.7%	.
COc1ccc(F)cc1S(=O)(=O)NCC(c1ccco1)S(=O)(=O)c1cccs1 (stereo not drawn)	.	.	.	3.5	i	.
S=c1[nH]nc(-c2cc(-c3ccco3)[nH]n2)n1-c1ccccc1Cl	.	-51.7*	8.4%	-3.6	-82.3%	44.1%
Cc1ccc(CN2C(=O)C(=O)c3cc(C)ccc32)cc1	.	-54.2*	.	-10.9	i	-31.6%
CN(C)CC/C=C1/c2cc(F)ccc2CSc2ccc(F)cc21	-2.4%	?	-4.6%	-25.8	i	-8.1%
COc1ccccc1C(c1nnnn1Cc1ccccc1)N1CCN(C2CCCC2)CC1 (stereo not drawn)	8.3%	-58.5*	-4.0%	-7.0	i	-16.3%
NC1=NC(=O)C(CC(=O)NCc2ccccc2)S1 (stereo not drawn)	-4.2%	-65.0*	-3.7%	3.5	8.3%	22.8%
Cc1cc(C)n(CCC(=O)N2CCCC(Nc3ccc(F)cc3)C2)n1 (stereo not drawn)	.	5.6	.	0.2	-23.6%	22.8%
COc1cc(OC)cc(C(=O)NC2CC3CCC(C2)N3Cc2ccco2)c1 (stereo not drawn)	-1.8%	-90.5*	5.1%	-10.2	i	-0.5%
O=C(c1ccco1)N1CCN(C2CCCC2)CC1	-2.0%	-74.2*	?	-3.8	-18.5%	8.4%
O=C(C#Cc1ccccc1)c1cccc([N+](=O)[O-])c1	-14.2%	-56.5*	12.7%	-8.3	-30.0%	-57.0%
OCC1(Cc2ccc(Cl)cc2)CCN(Cc2ccccc2F)CC1	6.4%	?	-6.6%	-19.6	-32.2%	-30.7%
Cc1cc(-c2ccccc2)n2nc(N)nc2n1	8.8%	-10.3	-4.2%	-1.1	i	12.6µM*
O=C(c1ccco1)N1CCN(C(=O)c2cccs2)CC1	0.2%	-56.0*	-0.6%	-1.7	-12.3%[57.5 µM]	7.8%
